Results: PubChem BioAssay
Inconclusive results are not listed. Calls of active or inactive are those of the source.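 The calls were made as follows, unless noted: active = viability at or under a set limit in both replicates, limit being median viability minus 3 SD (cut at about 48% in these data, passing the limit was not always enough); inconclusive = at or under the limit in just one replicate; inactive = at or above the limit in both replicates.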

Tests used:
[1] = reducers of endogenous Her2 protein level, primary screen, SKBR3 breast tumor cells, AlphaScreen, ATP viability (AID 461;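 active = Her2 level under about 52% in both replicate screens, with viability over 70% of control, limit read from the data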;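 as to Her2 level: lower value means less Her2 protein in the cells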;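 as to viability: percent of carrier control wells set as 100% viability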); conditions: 18-24 h, measured here: SKBR3 viability, ATP luminescence, at 10 µM
[2] = target: Receptor tyrosine-protein kinase erbB-2 (Homo sapiens) (UniProt P04626); experiment: as above; conditions: 18-24 h, at 10 µM, stronger effect = lower value
Receptor tyrosine-protein kinase erbB-2 (Homo sapiens), sequence (P04626 whole entry, looked up): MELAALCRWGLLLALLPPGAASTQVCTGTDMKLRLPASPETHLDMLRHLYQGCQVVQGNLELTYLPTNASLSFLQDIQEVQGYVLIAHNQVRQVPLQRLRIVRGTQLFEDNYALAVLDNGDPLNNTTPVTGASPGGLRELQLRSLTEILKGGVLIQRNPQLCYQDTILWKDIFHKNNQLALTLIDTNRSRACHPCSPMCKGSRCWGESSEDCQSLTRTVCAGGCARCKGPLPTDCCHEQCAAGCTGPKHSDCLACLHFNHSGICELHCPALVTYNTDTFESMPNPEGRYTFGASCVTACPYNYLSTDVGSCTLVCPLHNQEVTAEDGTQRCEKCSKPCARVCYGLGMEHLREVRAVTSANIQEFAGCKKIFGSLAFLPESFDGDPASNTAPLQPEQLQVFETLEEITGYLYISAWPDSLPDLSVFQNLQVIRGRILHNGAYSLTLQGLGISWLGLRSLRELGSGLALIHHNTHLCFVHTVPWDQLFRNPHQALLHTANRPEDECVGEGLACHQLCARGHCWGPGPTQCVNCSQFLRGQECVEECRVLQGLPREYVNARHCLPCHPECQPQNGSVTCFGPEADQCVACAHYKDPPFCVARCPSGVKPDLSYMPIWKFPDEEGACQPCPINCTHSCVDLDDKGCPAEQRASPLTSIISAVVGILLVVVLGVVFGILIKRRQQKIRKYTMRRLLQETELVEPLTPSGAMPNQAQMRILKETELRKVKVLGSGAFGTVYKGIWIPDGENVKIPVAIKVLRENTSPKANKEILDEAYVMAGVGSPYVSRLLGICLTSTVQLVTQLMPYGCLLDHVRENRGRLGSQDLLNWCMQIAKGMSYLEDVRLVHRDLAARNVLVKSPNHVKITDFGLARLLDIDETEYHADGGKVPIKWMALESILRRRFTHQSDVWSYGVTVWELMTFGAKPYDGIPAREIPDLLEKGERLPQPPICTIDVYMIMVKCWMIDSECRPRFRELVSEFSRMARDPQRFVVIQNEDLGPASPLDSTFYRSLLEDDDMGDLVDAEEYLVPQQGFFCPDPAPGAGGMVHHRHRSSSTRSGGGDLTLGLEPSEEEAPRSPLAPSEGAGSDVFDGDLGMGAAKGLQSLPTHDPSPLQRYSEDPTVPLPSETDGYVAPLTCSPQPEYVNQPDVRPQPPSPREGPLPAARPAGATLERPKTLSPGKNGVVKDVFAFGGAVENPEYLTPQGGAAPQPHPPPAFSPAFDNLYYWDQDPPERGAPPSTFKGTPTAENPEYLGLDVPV

[3] = SK-BR-3 cell growth inhibitors, pilot screen, 24 h, human (AID 572;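 active = viability at or below 10% of carrier control in both of two separate runs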;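 also: compound exposure lasted between 18 and 24 h rather than exactly 24 h; 100% = carrier-treated control wells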); conditions: SK-BR-3 viability, CellTiter-Glo luminescence, at 10 µM, stronger effect = lower value
[4] = HUVEC growth inhibition – cell-based, human, primary screen (AID 575;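 active = viability at or below 30% in both replicate assays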;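 also: 100% = median of untreated cell wells with 0.1% DMSO on each plate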); conditions: HUVEC proliferation, CellTiter-Glo luminescence, 72 h; at 10 µM; stronger effect = lower value
[5] = growth inhibitors of H69AR lung tumor, primary screen, human, duplicate replicates (AID 580); conditions: H69AR lung tumor cells viability, ATP luminescence, 72 h; at 10 µM; stronger effect = lower value;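 also: 100% = mean luminescence of untreated wells and 0% = no signal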
[6] = reversal of MRP1-mediated doxorubicin resistance, pilot screen, H69AR cells, doxorubicin co-treatment (AID 601;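 active = viability loss from added drug above about 55%, and viability with drug at most 40%, in both replicates, limit read from the data, passing the limit was not always enough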); conditions: CellTiter-Glo, 72 h, at 10 µM; for differential viability (reversal): stronger effect = higher value
[7] = 384-well plate pilot, post-Golgi transport modulator project, inhibition of yeast transport mutant growth (AID 636; in the data active = inhibition above about 31%); conditions: absorbance 615 nm, about 18 h, stronger effect = higher value
[8] = growth suppression of yeast trafficking mutant, preliminary HTS, modulators of trafficking downstream of Golgi apparatus project, 1536-format plate, OD 615 nm (AID 637; in the data active = inhibition above about 30%); conditions: yeast transport mutant growth, absorbance 615 nm, 18 h; stronger effect = higher value
[9] = OD615 S. cerevisiae growth inhibition, permissive medium, pilot counter-assay, permissive growth control for S. cerevisiae lifespan shortening project (AID 705;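 active = growth inhibition above 25% in both replicates, a cutoff set 3 SD above the mean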); conditions: OD615, 24 h, at 10 µM, stronger effect = higher value
[10] = Restrictive medium S. cerevisiae growth inhibition, OD615, pilot screen of yeast lifespan reduction project, restrictive growth control (AID 706;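 active = growth inhibition above a set limit, 3 SD over mean compound inhibition, in both replicates, cut at about 43% in these data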;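 also: modified DeaD lifespan yeast strain shifted to restrictive glucose medium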); conditions: OD615, 48 h, at 10 µM, stronger effect = higher value
[11] = viability gain of MRP-1-high H69AR cells under doxorubicin, pilot screen, MRP-1 activator project, CellTiter-Glo, duplicate (AID 807;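 active = viability increase at or above a cutoff of the median across tested compounds plus 3 SD, cut at about 8.5% in these data, passing the limit was not always enough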;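 also: compound pretreatment 18-22 h then 72 h combined with doxorubicin; 0% = doxorubicin alone and 100% = vehicle without doxorubicin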); conditions: H69AR viability with doxorubicin, CellTiter-Glo luminescence; at 10 µM; stronger effect = higher value
[12] = growth suppression of beta-catenin knockout HCT116, pilot screen, human colon tumor cells (AID 823;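 active = cell viability at or below a set limit in both duplicate runs, the limit being the all-compound median minus 4 SD, cut at about 23% in these data, passing the limit was not always enough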;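 also: 0% = wells killed by 20 µM Hyamine and 100% = untreated DMSO cell wells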); conditions: CellTiter-Glo, 60 h, at 10 µM, stronger effect = lower value
[13] = inhibitors of the yeast RAM network, pilot screen, dse1pr::URA3 reporter, 5-FOA selection (AID 869;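 active = inhibition over a set limit, the all-compound mean plus 3 SD, in both replicate runs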;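 also: 0% = DMSO wells with no growth and 100% = 10 µM 1-NA-PP1 with full growth; RAM network block rescues cells from 5-FOA so hits raise OD615 growth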); conditions: S. cerevisiae dse1pr::URA3 5-FOA growth, OD615, 2 d; at 10 µM; stronger effect = higher value; strain carries analog-sensitive mutant Cbk1 kinase
[14] = RAM signaling pathway blockade in yeast – S. cerevisiae, Pdr1DBD-CYC8 efflux-inhibited sensitized strain, primary screen (AID 1298;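 active = RAM network inhibition above 8.4% in each of two replicates, 3 SD over the compound average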;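 also: 0% = DMSO untreated cells without growth and 100% = 10 µM 1-NA-PP1 full growth; higher means more yeast growth rescued from 5-FOA killing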); conditions: S. cerevisiae cbk1-as DSE1-URA3 strain, 5-FOA growth OD615, 2 d; at 50 µM; stronger effect = higher value
[15] = growth suppression of PTEN-deleted HCT116, pilot screen, cell-based, HCT116 clonal line, CellTiter-Glo (AID 824;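 active = viability at or below 27.92% in each of two runs, the all-compound median minus 4 SD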;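 also: 0% = 20 µM Hyamine control and 100% = vehicle cell control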); conditions: 60 h, at 10 µM, stronger effect = lower value
[16] = H69AR cells + 2 uM doxorubicin, measured here: viability with 2 uM doxorubicin, stronger effect = lower value
[17] = H69AR cells, compound alone cytotoxicity

| Compound | viability [1] [%] | Her2 level [2] | viability [3] | viability [4] | viability [5] | differential viability (reversal) ([6]; H69AR cells + 2 uM doxorubicin) | viability [6, 16] [%] | viability [6, 17] [%] | inhibition [7] | inhibition [8] | growth inhibition [9] | growth inhibition [10] | viability increase [11] | viability [12] | inhibition [13] | RAM network inhibition [14] | viability [15] |
| --- | --- | --- | --- | --- | --- | --- | --- | --- | --- | --- | --- | --- | --- | --- | --- | --- | --- |
| COc1cc2[nH]c(=O)n(CCCCCC(=O)N3CCN(c4ccccn4)CC3)c(=O)c2cc1OC | 104 | 92.5% (inactive) | 104% (inactive) | 100% (inactive) | 89.3% (inactive) | -2.77% (inactive) | 92.1 | 89.3 | -5.95% (inactive) | -4.83% (inactive) | -9.93% (inactive) | -5.11% (inactive) | -4.76% (inactive) | 73.2% (inactive) | 1.7% (inactive) | 3.23% (inactive) |  |
| c1ccc2c(c1)nc(NC1CCCCC1)c1nncn12 | 98.5 | 109% (inactive) | 98.5% (inactive) | 86.6% (inactive) | 90.8% (inactive) | 19.9% (inactive) | 70.9 | 90.8 | -5% (inactive) | -1.17% (inactive) | -8.94% (inactive) | -7.48% (inactive) | -6.65% (inactive) | 89.9% (inactive) | 0.325% (inactive) | 2.5% (inactive) | 83.3% (inactive) |
| Cc1nc(NCc2ccc3c(c2)OCO3)c2oc3ccccc3c2n1 | 99 | 104% (inactive) | 99% (inactive) | 60% (inactive) | 98.3% (inactive) | -8.4% (inactive) | 107 | 98.3 | -0.93% (inactive) | -2.9% (inactive) | -23.6% (inactive) | -6.14% (inactive) | -0.11% (inactive) | 82.7% (inactive) | 0.65% (inactive) | 3.7% (inactive) |  |
| COCCCNC(=O)c1ccc(CS(=O)(=O)c2ccc(OC)cc2)o1 | 104 | 105% (inactive) | 104% (inactive) | 95.4% (inactive) | 91.6% (inactive) | 4.5% (inactive) | 87.1 | 91.6 | -4% (inactive) | 2.62% (inactive) | -12% (inactive) | -24.6% (inactive) | -1.48% (inactive) | 98.6% (inactive) | 0.405% (inactive) | 1.46% (inactive) | 91% (inactive) |
| CC(C)C(NC(=O)c1ccc(S(=O)(=O)N2CCOCC2)cc1)c1nc2ccccc2[nH]1 (centres undefined) | 104 | 94.5% (inactive) | 104% (inactive) | 72.5% (inactive) | 82.2% (inactive) | -2.94% (inactive) | 85.2 | 82.2 | 1.95% (inactive) | -2.95% (inactive) | -13.7% (inactive) | -12.6% (inactive) | -5.63% (inactive) | 100% (inactive) | 2.71% (inactive) | 6.44% (inactive) |  |
| CCc1ccc(N2CC(C(=O)OCC(=O)NC3CCS(=O)(=O)C3)CC2=O)cc1 (centres undefined) | 100 | 112% (inactive) | 100% (inactive) | 98.6% (inactive) | 103% (inactive) | 3.14% (inactive) | 99.5 | 103 | 3.12% (inactive) | 7.54% (inactive) | -17% (inactive) | 1.96% (inactive) | 1.23% (inactive) | 96.5% (inactive) | 0.795% (inactive) | 3.33% (inactive) |  |
| COc1ccccc1N1CCN(c2cc(=O)n(Cc3ccc(F)cc3)c(=O)[nH]2)CC1 | 99 | 68.5% (inactive) | 99% (inactive) | 44.1% (inactive) | 12.1% (active) | -38% (inactive) | 50.1 | 12.1 | 0% (inactive) | 9.17% (inactive) | -0.995% (inactive) | 0.535% (inactive) | -5.11% (inactive) | 33.6% (inactive) | 1.02% (inactive) | 2.69% (inactive) |  |
| COc1ccc(CCNC(=O)c2cnn3ccccc23)c(OC)c1OC | 92.5 | 98.5% (inactive) | 92.5% (inactive) | 78.8% (inactive) | 96.5% (inactive) | -0.525% (inactive) | 97 | 96.5 | -5.6% (inactive) | -2.67% (inactive) | -9.7% (inactive) | -2.3% (inactive) | -1.15% (inactive) | 101% (inactive) | 1.33% (inactive) | 3.06% (inactive) | 87.8% (inactive) |
| CCOC(=O)Cn1nc(-c2ccc(Cl)cc2)cc1N | 78 | 116% (inactive) | 78% (inactive) | 91.8% (inactive) | 101% (inactive) | 18% (inactive) | 83.1 | 101 | -7.95% (inactive) | -0.48% (inactive) | -8.98% (inactive) | 2.33% (inactive) | 0.37% (inactive) | 102% (inactive) | 1.88% (inactive) | 5.56% (inactive) |  |
| C(/CCc1ccccc1)=N\n1cnnc1 | 105 | 94.5% (inactive) | 105% (inactive) | 117% (inactive) | 99% (inactive) | 9.93% (inactive) | 89.1 | 99 | -5.07% (inactive) | 8.03% (inactive) | -14.7% (inactive) | 1.89% (inactive) | -1.24% (inactive) | 102% (inactive) | 0.44% (inactive) | 5.92% (inactive) |  |
| c1nc(NCC2(N3CCOCC3)CCCCC2)c2ccsc2n1 | 82.5 | 93% (inactive) | 82.5% (inactive) | 97.7% (inactive) | 98.6% (inactive) | -0.545% (inactive) | 99.2 | 98.6 | -5.27% (inactive) | -2.54% (inactive) | -25.4% (inactive) | 3.08% (inactive) | -3.33% (inactive) | 78.8% (inactive) | 1.14% (inactive) | 8.05% (inactive) |  |
| CCOc1ccc(NC(=O)CSc2nccn2C)cc1 | 103 | 85.5% (inactive) | 103% (inactive) | 82.7% (inactive) | 99.7% (inactive) | 6.7% (inactive) | 93 | 99.7 | -4.34% (inactive) | 0.83% (inactive) | -14.8% (inactive) | -9.37% (inactive) | -1.79% (inactive) | 106% (inactive) | 2.29% (inactive) | 7.99% (inactive) |  |
| Cc1[nH]nc2c1C(C1CC=CCC1)C(C#N)=C(N)O2 (centres undefined) | 102 | 80% (inactive) | 102% (inactive) | 63.5% (inactive) | 96% (inactive) | 0.85% (inactive) | 95.1 | 96 | 0.65% (inactive) | -9.17% (inactive) | 1.72% (inactive) | 1.64% (inactive) | -5.29% (inactive) | 17.6% (active) | 3.08% (inactive) | -0.5% (inactive) |  |
| Oc1c(C(c2ccccc2)N2CCc3ccccc3C2)sc2ncnn12 (centres undefined) | 87.5 | 82.5% (inactive) | 87.5% (inactive) | 74.4% (inactive) | 85% (inactive) | -0.02% (inactive) | 85.1 | 85 | -2.69% (inactive) | -2% (inactive) | 7.92% (inactive) | 8.2% (inactive) | 3.99% (inactive) | 97.1% (inactive) | 1.78% (inactive) | 4.48% (inactive) | 93.3% (inactive) |
| COCc1nnc(NC(=O)c2ccc(S(=O)(=O)N(C)c3ccccc3)cc2)o1 | 85 | 107% (inactive) | 85% (inactive) | 66.6% (inactive) | 43.7% (active) | -18.5% (inactive) | 62.2 | 43.7 | -3.87% (inactive) | -2.17% (inactive) | 3.04% (inactive) | 9.5% (inactive) | -5.06% (inactive) | 29.7% (inactive) | 0.19% (inactive) | 4.65% (inactive) |  |
| O=C(Nc1nncs1)c1ccccc1NS(=O)(=O)c1cccs1 | 99 | 110% (inactive) | 99% (inactive) | 95.3% (inactive) | 90.2% (inactive) | -3.62% (inactive) | 93.8 | 90.2 | -4.86% (inactive) | -11.2% (inactive) | -20.1% (inactive) | -10.1% (inactive) | -1.16% (inactive) | 102% (inactive) | 2.67% (inactive) | 4.37% (inactive) |  |
| CCSc1oc(-c2ccco2)nc1S(=O)(=O)c1ccccc1 | 95 | 93.5% (inactive) | 95% (inactive) | 93.3% (inactive) | 89.3% (inactive) | 2.04% (inactive) | 87.2 | 89.3 | -5.95% (inactive) | -8.33% (inactive) | -16.4% (inactive) | 11.4% (inactive) | -2.68% (inactive) | 92.7% (inactive) | 1.75% (inactive) | 1.2% (inactive) |  |
| c1ccc(-c2nnc(CSc3nncs3)o2)cc1 | 104 | 86.5% (inactive) | 104% (inactive) | 88.4% (inactive) | 106% (inactive) | 13.6% (inactive) | 92.9 | 106 | -3.95% (inactive) | -4.67% (inactive) | -16% (inactive) | 8.37% (inactive) | -0.84% (inactive) | 106% (inactive) | 1.01% (inactive) | 5.21% (inactive) |  |
| N#Cc1c2n(c(=O)[nH]c1=O)CCCCC2 | 112 | 92% (inactive) | 112% (inactive) | 96.2% (inactive) | 103% (inactive) | 3.5% (inactive) | 99.7 | 103 | -2.6% (inactive) | -7.46% (inactive) | -9.79% (inactive) | 1.1% (inactive) | 1.19% (inactive) | 99.5% (inactive) | -0.04% (inactive) | 6.34% (inactive) |  |
| Cn1ccnc1SCC(=O)Nc1ccc2ccccc2c1 | 96.5 | 85.5% (inactive) | 96.5% (inactive) | 91.5% (inactive) | 105% (inactive) | 17.8% (inactive) | 86.9 | 105 | -4.38% (inactive) | -4.92% (inactive) | 2.36% (inactive) | 3.36% (inactive) | -2.68% (inactive) | 96.8% (inactive) | 1.69% (inactive) | 3.49% (inactive) |  |
